# The campaign covered roughly 48,000 compounds. About 13,000 (27%) showed an effect of 50% or more. Some of the results follow.
# Test system: Wolbachia pipientis
# Assay: Anti-Wolbachia Cell-Based Screen
# Format: functional
# Set-up: scale not given: in the data most compounds retested in dose-response had high values
# Details: 5 µM
row,Structure (SMILES),Percent Effect [%]
1,O=C(O)C(F)(F)F.c1cnc(N2CCO[C@H]3CN(CC4CCC4)C[C@H]32)cn1,107.5
2,CN1Cc2ccccc2CC2(CCN(c3ncccn3)CC2)C1=O,-6.777
3,Cc1cc(C)cc(C(C)NC(=O)c2ccc(CS(C)(=O)=O)o2)c1 (centres undefined),-2.298
4,CCc1nc(CN(C)C(=O)C2CC(=O)N(c3cccc(O)c3)C2)no1 (centres undefined),15.35
5,CCOc1ccc(N(CCC#N)C(=O)c2ccc(OC)nc2)cc1,22.48
6,CN(Cc1ccc(Cl)s1)C(=O)CN(C)C1CCCc2ccccc21 (centres undefined),-6.291
7,CCOCC(=O)N1CCOCC2(CCN(c3ncccn3)C2)C1.O=C(O)C(F)(F)F (centres undefined),115.1
8,O=C(NCCNc1cnccn1)N1CC=C(c2ccc(O)cc2)CC1,-14.06
9,Cl.O=C(c1ccccc1)N1CCC2(CC1)CNc1c(F)cccc12,97.7
10,CN(C)C(CNCc1nc(-c2ccsc2)no1)c1cccc(F)c1 (centres undefined),29.87
11,CC1CN(C(=O)CCc2cc(Br)cs2)CCO1 (centres undefined),-0.4778
12,CC(NC(=O)c1cccc[n+]1[O-])C1CC1 (centres undefined),-12.99
13,CNC(=O)C1CN(C(=O)c2ccccc2)Cc2cn(C)nc21 (centres undefined),107.7
14,CCN(CC)CCn1cnc(-c2ccccc2)c1-c1cnc(C)s1,-4.484
15,COc1ccc(CN(C(=O)CCC(C)C)c2cnn(C)c2)c(OC)c1,-10.12
16,O=C(O)Cn1nc(C2CC2)c2c(-c3ccc(F)cc3)ccnc21,106.5
17,COCCOc1cccc(C(=O)N2CCCC(n3ccnc3)C2)c1 (centres undefined),85.64
18,CC1(C)CN(C(=O)c2ccccc2-n2cncn2)CC1(C)O (centres undefined),-36.51
19,CCS(=O)(=O)c1ccc(N2CCC(NC(=O)C(C)SC)CC2)cc1 (centres undefined),6.219
20,COCCN(C)C(=O)c1nc2c(s1)CCCN2C,4.068
21,O=C(O)C(F)(F)F.O=C(O)C(F)(F)F.O=C(c1ccncc1)N1CCOC2(COCCN(c3cccnc3)C2)C1 (centres undefined),-8.352
22,CC1CN(C)c2ccccc2CN1C(=O)c1cnsn1 (centres undefined),-24.53
23,CSc1ccsc1C(=O)NS(=O)(=O)c1ccc(F)cc1,-34.42
24,CC(C)N(C)S(=O)(=O)N(C)Cc1ccc2c(c1)OCCO2,98.7
25,Cn1cc(C2CCCN2C(=O)c2cnc(-c3cccs3)s2)cn1 (centres undefined),79.27

row,Structure (SMILES),Percent Effect [%]
1,CN(C)c1cc(NCc2cnc3n2CCN(CC2CC2)CC3)ncn1.O=C(O)C(F)(F)F,3.56
2,CC1CN(C(=O)C2(c3ccc(F)cc3F)CCOCC2)CCO1 (centres undefined),-18.6
3,Cc1c(-c2nc(-c3cccc(CN4CCOCC4)c3)no2)cnn1C,-3.312
4,CNC(=O)C1CC2(CCN(C(=O)c3csnn3)CC2)c2ccccc21 (centres undefined),-5.077
5,Cc1cc(CN2CCCC2c2noc(C(C)C)n2)on1 (centres undefined),98.26
6,FC(F)(F)Oc1ccc(-c2noc([C@@H]3Cc4nc[nH]c4CN3)n2)cc1,-8.285
7,CC(C)N1CCCC(CNC(=O)Cc2csc(-c3cccnc3)n2)C1 (centres undefined),3.537
8,COc1cccc2c1CCCCN2C(=O)c1oc(C)nc1C,-10.05
9,COCCN1CCCC(O)(CN2CCN(c3ccncc3C)CC2)C1=O (centres undefined),-3.963
10,CN(C)C1CCCN(C(=O)CCc2csc(N)n2)CC1 (centres undefined),-10.57
11,Cc1ccc(C(=O)NCC(O)CN2CCCC2=O)cc1Cl (centres undefined),2.235
12,Cc1nccnc1CN1CCC2(CCCN(C3CCOCC3)C2=O)C1 (centres undefined),1.539
13,CNC(=O)c1cccc(C2CNCCN2C(=O)c2cccc(F)c2)c1.Cl (centres undefined),87.98
14,COc1ccc2c(c1OC)Cc1c-2nc(N)c(C#N)c1C1CCOC1 (centres undefined),97.76
15,CNC(=O)C1CCCN(C(=O)NCCC2Cc3ccccc3C2)C1 (centres undefined),-25.4
16,Cc1cc(NC(C)C(=O)NCC(F)(F)F)nc(-c2ccncc2)n1 (centres undefined),14.05
17,CC(C)COCC1CN(Cc2ccoc2)Cc2ncn(C)c21 (centres undefined),128.9
18,CC1CN(C)CCN1C(=O)c1ccn(-c2ccccc2)n1 (centres undefined),92.82
19,O=C(CC1CCN(c2cccnn2)CC1)NC1CCOCC1,83.52
20,CCc1cc(NC2CCS(=O)(=O)C2)nc(N2CCCCC2)n1 (centres undefined),-10.03
21,CC[C@H]1COCCN1C(=O)c1ccc(OC)c(N2CCOCC2)c1,7.42
22,CN(C)C(=O)[C@@H]1C[C@@H]2CCN(C3CCOCC3)C[C@H]2O1.O=C(O)C(F)(F)F,104.8
23,CN(Cc1ccsc1)C(=O)CS(=O)(=O)Cc1ccc(Cl)c(Cl)c1,-4.981
24,CCN1CCCC1CN(CCN(C)C)S(=O)(=O)c1ccc(C#N)cc1 (centres undefined),2.143
25,COCCNC(=O)c1cc(S(=O)(=O)N2CCCC2)cs1,6.896

row,Structure (SMILES),Percent Effect [%]
1,CC(C)N(CCO)C(=O)C1CCC(=O)N(CCc2ccc(Cl)cc2)C1 (centres undefined),-6.406
2,Cl.Cl.Cl.c1cncc(CNc2ccc3nc(C4CCNCC4)nn3c2)c1,-18.54
3,CCNC(=O)N1C[C@@H](NC(C)=O)[C@H](c2ccc(C)o2)C1,-5.007
4,COc1cc(N2CCc3ncnc(-c4ccoc4)c3CC2)ncn1,-1.629
5,CSc1sc(NC(=O)C2CCCN(C(N)=O)C2)nc1C (centres undefined),-0.4613
6,CCc1nc(CN2CCCN(C(=O)C3CCC3)CC2)cs1,7.838
7,CCc1nn(C)c(Cl)c1CN1CCCC2(C1)CN(C)C(=O)O2 (centres undefined),101.8
8,COc1ccc(-c2ccc(C(=O)NS(C)(=O)=O)c(F)c2)c(F)c1,2.644
9,O=C(NCC1CCOCC1)[C@@H]1CC[C@@H]2[C@@H](CCN2Cc2ccncc2)O1.O=C(O)C(F)(F)F.O=C(O)C(F)(F)F,108.2
10,CC(C)CN1CCCC1c1cc[nH]n1 (centres undefined),114.8
11,Cc1nnc(CN(C)CCc2nc(-c3cccc(Cl)c3)no2)n1C,-15.48
12,CN(C)C[C@H]1OC[C@@H]2CCN(C(=O)c3ccco3)C[C@@H]21.O=C(O)C(F)(F)F,5.332
13,CC(C)(C)CC(=O)NCC(=O)NCC(O)c1ccc2ccccc2c1 (centres undefined),2.35
14,CCOCCn1nc(C)cc1C(=O)N1CC[C@](O)(CC)[C@H](O)C1,-19.56
15,CC(=O)Nc1ccc(CNCc2cccnc2N(C)C)cc1,96.06
16,Cn1cc(NC(=O)NCc2ccoc2)ccc1=O,13.17
17,CN(CCN1CCCCCC1)Cc1cnc(N)nc1,-0.8813
18,Cc1nc2cc(C3CCCCN3C(=O)C3CC3)nn2c(O)c1C (centres undefined),136.9
19,CCc1ncc(C(=O)NCC2CCN(Cc3ccncc3)CC2)cn1,-2.292
20,Cc1cccc(N2CCOCC3(C2)CN(c2cncnc2)C(=O)CO3)n1 (centres undefined),105.8
21,O=C(Nc1cc(-c2ccncc2)no1)C1CCCCC1,-8.136
22,CC(Oc1ccc(F)c(F)c1)C(=O)N(CC(N)=O)C1CCCC1 (centres undefined),5.493
23,COc1ccc2[nH]cc(C(=O)N3CC[C@H](CO)[C@@H](O)C3)c(=O)c2c1,6.79
24,CCN(CC)c1ccc2ccc(C(=O)O)cn12,-4.44
25,COc1ccc(C(=O)NC2CCN(c3ncccn3)CC2)cc1F,13.96

row,Structure (SMILES),Percent Effect [%]
1,COc1ccc(CN2CCC3(CC(Nc4ccncn4)C3)C2)c(OC)c1 (centres undefined),2.421
2,Cc1ccc(CN(Cc2cc(=O)n3cccc(C)c3n2)C(C)C)o1,2.311
3,CCn1ccnc1CN1CCC(CNC(=O)c2ccc(C)nc2)C1 (centres undefined),-5.867
4,OCC(O)CN1CCc2onc(-c3ccc(C(F)(F)F)cc3)c2C1 (centres undefined),-7.135
5,O[C@@H]1C[C@@H](c2nc(Cc3ccccc3)no2)N(Cc2ncc[nH]2)C1,0.9239
6,O=C(Cc1ccc(-c2ccccc2)cc1)N1CCOCC(O)C1 (centres undefined),-43.76
7,CC(C)c1ccc(C(O)Cn2c(=O)c(C#N)cn(C3CC3)c2=O)cc1 (centres undefined),-1.509
8,Cn1cc(CN2CC3(CCN(C(=O)c4cscn4)C3)C2)cn1,2.986
9,CCN(CC)C(=O)C1CCC(=O)N(CCc2cccc(F)c2)C1 (centres undefined),5.387
10,Cc1ccc(=O)n(CC2(O)CCN(Cc3cc(C)c(O)c(C)c3)CC2)n1.O=C(O)CC(O)(CC(=O)O)C(=O)O,-13.33
11,CCn1nc(CNC(=O)C2CC(=O)N(C3CCCC3)C2)c2ccccc21 (centres undefined),-24.02
12,CNC(=O)c1ccc(C(=O)N2CCCC(n3nc(C)cc3C)C2)cn1 (centres undefined),97.01
13,CCC[C@H]1CN(Cc2nccn2C)C[C@@H]1NC(=O)C1(COC)CCC1,-15.87
14,O=C(NCC1CC1)c1ccc(NC(=O)c2ccco2)cc1,109.6
15,O=C(c1ccnnc1)N1CCO[C@H]2[C@H](Oc3cccnc3)CC[C@@H]21,84
16,O=C(NC1CC1)c1ccc(SCc2cscn2)cc1,-37.4
17,Cn1ncc2c1C(COCC1CC1)CN(C(=O)c1ccoc1)C2 (centres undefined),107.9
18,O=C(NS(=O)(=O)c1ccccc1)c1ccccc1F,-14.83
19,C[C@@H]1CN(C(=O)CSc2nncn2C)C[C@@]1(O)C1CC1,-9.811
20,Cc1cc(C(=O)N2CCc3c(ncnc3N3CCOCC3)C2)[nH]n1,-12.68
21,N#CC1(C(=O)N2Cc3cc(-c4cc[nH]n4)ccc3C2c2cnco2)CC1 (centres undefined),-31.27
22,CCc1cc(N(C)CCc2noc(C)n2)nc(N2CCOCC2)n1,-13.53
23,Cc1ccoc1C(=O)N1CCOCC2(CCN(c3ncccn3)C2)C1.O=C(O)C(F)(F)F (centres undefined),0.2458
24,CCOCc1ccccc1NC(=O)NC1CCN(c2ncccn2)CC1,3.518

# — ChEMBL document CHEMBL3988442, “University of Dundee, Small-Polar-MMV Screening Library” (2021)
